Results filed as inconclusive are left out. The source made the active and inactive calls. The calls were made as follows: active = hit-call score of the fitted dose curve at least 0.9, where 1 is the maximum; inconclusive = response in the unintended direction; inactive = score below 0.9.

The target of the assay is zebrafish Retinoid X Receptor beta (RXRb), rxrba (gene 30530) (UniProt Q7SYN5). The assay is described as follows: ATG_zfRXRb_EcoTox2: Attagene TRANS-FACTORIAL EcoTox-2 HepG2 Assay for zebrafish Retinoid X Receptor beta (RXRb). As to the method: ATG_EcoTox2 is a cell-based, multiplexed assay created by modifying the existing Attagene TRANS-FACTORIAL system to include a panel of nuclear receptors from some or all the following species: human (Homo sapiens), african clawed frog (Xenopus laevis), rainbow trout (Oncorhynchus mykiss), japanese medaka (Oryzias latipes), and zebrafish (Danio rerio). The ECOTOX2-FACTORIAL format uses HepG2, a human liver cell line, with measurements taken at 24 hours after chemical dosing in a 24-well plate. ATG_zfRXRb_EcoTox2 is one of 29 assay components calculated in the ATG_EcoTox2 assay. It is designed to make measurements of mRNA induction, a form of inducible reporter, as detected with fluorescence intensity signals by Reverse transcription polymerase chain reaction (RT-PCR) and Capillary electrophoresis technology.The assay endpoint ATG_zfRXRb_EcoTox2 was analyzed in the positive analysis fitting direction relative to DMSO as the negative control and baseline of activity. Using a type of inducible reporter, measures of mRNA for gain-of-signal activity can be used to understand the reporter gene at the transcription factor-level as they relate to the gene RXRb. Furthermore, this assay endpoint can be referred to as a primary readout, because this assay has produced multiple assay endpoints where this one serves a reporter gene function. To generalize the intended target to other relatable targets, this assay endpoint is annotated to the nuclear receptor intended target family, where the subfamily is non-steroidal.
Chain of zebrafish Retinoid X Receptor beta (RXRb), rxrba (gene 30530) (Q7SYN5 whole entry, looked up): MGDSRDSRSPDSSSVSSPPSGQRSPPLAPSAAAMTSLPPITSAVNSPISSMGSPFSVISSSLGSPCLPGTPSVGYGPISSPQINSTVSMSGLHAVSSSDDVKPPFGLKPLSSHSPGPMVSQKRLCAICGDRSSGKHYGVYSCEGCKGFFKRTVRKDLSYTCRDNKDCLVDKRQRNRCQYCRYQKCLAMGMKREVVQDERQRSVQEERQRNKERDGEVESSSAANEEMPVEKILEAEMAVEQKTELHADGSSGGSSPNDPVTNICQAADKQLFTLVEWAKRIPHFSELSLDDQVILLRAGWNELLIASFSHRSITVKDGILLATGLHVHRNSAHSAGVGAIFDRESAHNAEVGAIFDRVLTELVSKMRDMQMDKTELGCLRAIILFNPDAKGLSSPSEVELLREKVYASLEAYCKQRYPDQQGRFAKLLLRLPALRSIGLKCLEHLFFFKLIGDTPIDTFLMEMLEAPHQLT
Human liver HepG2 cells are transiently transfected with multiple reporter transcription units (MRTUs) in 6-well plates using FuGene 6 reagent (Roche; 3 ml FuGene/1 mg DNA). The MRTU constructs are regulated by a cis-regulating element (promoter). Each RTU expresses a GAL4-UAS that regulates the transcription of a nearby target reporter gene sequence. A major difference between the CIS and TRANS system is that in CIS activities of endogenous TFs are measured, whereas the TRANS assay evaluates changes in activities of exogenous, chimeric NR-Gal4 proteins. […] At the end of 24 hour incubation, total RNA was isolated using TriZol reagent (Invitrogen). The isolated RNA is then reverse-transcribed using oligo(dT) primer and Mo-MLV reverse transcriptase (Invitrogen) with DNAse I (Ambion) treatment for 30 min. The one-tenth of the produced cDNA was amplified by PCR using Taq DNA polymerase (Invitrogen) and two reporter sequence-specific primers. The PCR products were fluorescently labeled by primer extension with 6-arboxyfluorescein (6-FAM) 5'-labeled reporter sequence-specific primer (2 min at 95 C, 20 s at 68 C and 10 min at 72 C) and these products were digested with 5U of HpaI (New England Biolabs) for 2h at 37 C. The fragments were purified using Qiaquick PCR columns (Qiagen), analyzed on an ABI 3130xL genetic analyzer (Applied Biosystems) with peak positions identified by using a set of X-rhodamine (ROX)-labeled MapMarker1000 molecular weight standards (BioVentures). The raw capillary electrophoresis data was processed using Attagraph software (Attagene).
As to `CC(C)(Oc1ccc(CCNC(=O)c2ccc(Cl)cc2)cc1)C(=O)O`, the compound was called inactive.

For `CC(C)(Oc1ccc(Cl)cc1)C(=O)O`, the compound was classed as inactive.

As for `CC(C)(Oc1ccc(C2CC2(Cl)Cl)cc1)C(=O)O` (stereo not given), the compound was called inactive.

Take `CC(c1cc2ccccc2s1)N(O)C(N)=O` (stereo not given): the outcome was inactive.

Consider `C[C@]12C=CC(=O)C=C1CC[C@@H]1[C@@H]2C(=O)C[C@@]2(C)[C@H]1CC[C@]2(O)C(=O)CO`, for which the compound was classed as inactive.

Turning to `C=C(c1ccc(C(=O)O)cc1)c1cc2c(cc1C)C(C)(C)CCC2(C)C`, the AC50 was 597 nM (active).

Consider `Cc1ccc(C)c(OCCCC(C)(C)C(=O)O)c1`, for which the compound was classed as inactive.

Take `C[C@@H]1C[C@H]2[C@@H]3CCC4=CC(=O)C=C[C@]4(C)[C@@]3(F)[C@@H](O)C[C@]2(C)[C@@]1(O)C(=O)COP(=O)(O)O`: the outcome was inactive.

With `Cc1c(C)c2c(c(C)c1O)CCC(C)(COc1ccc(CC3SC(=O)NC3=O)cc1)O2` (stereo not given), the outcome was inactive.

As for `Cc1cccc(Nc2cc(Cl)nc(SCC(=O)O)n2)c1C`, the compound was called inactive.
